In all, about 360,000 compounds went through this assay and about 17,000 (4.7%) were called active. Not shown: some 5% with an inconclusive outcome. The full list was thinned out, with actives kept by preference. Values without a mark were called inactive. No stated cut-off is given here; in the data, active means activity change below about -50%; inconclusive means mostly about -30% to -49%; inactive means weaker than that.
Assay: qHTS for Inhibitors of Inflammasome Signaling: IL-1-beta AlphaLISA Primary Screen
Conditions: THP-1 LPS/ATP IL-1B secretion, 16 h; at 57.5 µM, stronger effect = lower value
In short: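 Secreted IL-1B measured by AlphaLISA bead assay after 16 h compound exposure of THP-1 cells; compounds (final up to 57.5 uM) added 1 h before LPS (250 ng/mL) and ATP (1.25 mM) stimulation; lower signal means less secretion.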
Molecule `COc1ccc(S(=O)(=O)N2CCC(C(=O)NCCC(=O)NCCc3cccc(F)c3)CC2)cc1` has an activity change of -8.46%. With `O=C(NCC(F)(F)F)c1ccc(S(=O)(=O)NCCc2ccc3c(c2)OCCO3)cc1` the activity change was -14.1%. `O=C(NNC(=O)c1ccc(-c2ccccc2)cc1)Nc1ccccc1` showed an activity change of -8.29%. In the case of `COC(=O)c1ccc(COC(=O)c2cnc(Cl)c(Cl)c2)cc1`, the activity change is reported as -13.4%. Molecule `O=C1[C@H]2[C@@H](c3ccc(Cl)cc3)N3C(=O)N(c4cccc(F)c4)C(=O)[C@@]3(Cc3ccccc3)[C@H]2C(=O)N1C1CCCCC1` has an activity change of -4.9%. In the case of `CCC(C)N1C(=O)S/C(=C/c2ccc(Sc3nc4ccccc4[nH]3)o2)C1=O` (stereo unspecified), the activity change is reported as -96.1% (active). For `CCN(CC)CCCC(C)n1c2nc(=O)[nH]c(=O)c-2nc2cc(Cl)ccc21` (stereo unspecified), the activity change was -77.2% (active). In the case of `CC/C(=C(/c1ccccc1)c1ccc(OCC[N+](C)(C)C)cc1)c1ccccc1`, the activity change is reported as -61.5% (active). With `CCOC(=O)C(NC(=O)CC(C)C)(Nc1sc2c(c1C(N)=O)CCCC2)C(F)(F)F` (stereo unspecified) the activity change was “inactive”. `CCc1nc2c(OCCc3cccc(OC)c3)cccn2c1N(C)C(=O)c1ccc(C)cc1` showed an activity change of -7.64%. Work on `COCOCCn1cc(CN2CCS(=O)(=O)N(Cc3ccc(-c4cccc(N(C)C)c4)cc3)C(CC(C)C)C2=O)nn1` (stereo unspecified) yielded an activity change of -1.55%. In the case of `CCOC(=O)C1=C(c2ccc(OC)cc2)C(=O)c2ccccc2C1=O`, the activity change is reported as -99% (active). With `CCCCc1c(-c2ccc(Br)cc2)ncn1CCc1ccccc1OC` the activity change was -93.2% (active). `O=C1N=C(N2CCOCC2)S/C1=C\C=C/c1ccccc1` showed an activity change of -18%. `OCCC1CN(Cc2cccc(OC3CCCC3)c2)CCN1Cc1ccsc1` (stereo unspecified) showed an activity change of -20.7%. With `COc1ccc(C2CC(=O)n3c(nc4ccccc43)S2)cc1OC` (stereo unspecified) the activity change was -17%. For `O=C(Nc1ccc(Cl)cc1)c1csc([C@H]2C[C@H](O)[C@@H](CO)O2)n1`, the activity change was 17.6%. `CCOC(=O)C1=CCC(c2ccc(F)cc2)N(S(=O)(=O)c2ccc(C)cc2)C1` (stereo unspecified) gave an activity change of 30.7%. With `CCC(O)C1CCN(Cc2cn(-c3ccc(OC)cc3)nc2-c2cccc(F)c2)CC1` (stereo unspecified) the activity change was -60.7% (active). For `Nc1ncnc2c1ncn2[C@@H]1O[C@H](C(=O)NS(=O)(=O)c2c(Cl)nc3sccn23)[C@@H](O)[C@H]1O`, the activity change was -13.5%. In the case of `O=C(N/N=C/c1ccc(Cl)cc1)c1nc2ccc([N+](=O)[O-])cc2c(=O)[nH]1`, the activity change is reported as 7.76%. With `CC(Nc1nc(N2CCCC2)nc2ccccc12)c1ccccc1` (stereo unspecified) the activity change was -80.2% (active). In the case of `CCOC(=O)c1cccc(NC(=O)CCn2nnc3ccccc32)c1`, the activity change is reported as -9.21%. For `OCC1(Cc2ccccc2C(F)(F)F)CCN(Cc2cccc3cnccc23)CC1`, the activity change was -72.4% (active). In the case of `CCc1ccc(NC(=O)C(=O)NNC(=O)c2cccs2)cc1`, the activity change is reported as -11.1%. `COc1ccc(/C=C/C(=O)c2cc(Br)ccc(=O)c2O)cc1` showed an activity change of -2.15%. In the case of `CCCCCc1c(-c2cccc(Br)c2)ncn1CCc1ccccc1OC`, the activity change is reported as -27.9%. Work on `CC(C)(C)Cc1c(C2CCCCC2)nc2ccc(Br)cn12` yielded an activity change of 28.2%. Molecule `O=C(NNc1nc(N2CCCC2)nc(N2CCCC2)n1)c1ccccc1` has an activity change of -0.122%. `COc1ccc(CCNC(=O)Nc2ccc3c(c2)c(=O)n(C)n3C)cc1OC` gave an activity change of -16.8%. Molecule `COCCCNC(=O)CN1C(=O)CSc2ccc(S(=O)(=O)N3CCOCC3)cc21` has an activity change of -5.17%. For `Cc1ccnc(NC(=O)Cn2ccc([N+](=O)[O-])n2)c1`, the activity change was 15.1%. In the case of `COc1ccccc1N1CCN(/N=C\C(Br)=C\c2ccccc2)CC1`, the activity change is reported as -66.9% (active). `CC(C)(C)c1ccc(/C=C/C(=O)NCCCn2ccnc2)cc1` gave an activity change of -13.5%. With `CCN1CCN(C(=O)N(Cc2ccc(Cl)cc2)S(=O)(=O)c2ccc(C)cc2)CC1` the activity change was -3.62%. `CCOc1ccc(S(=O)(=O)N2CCN(C(=O)c3oc4ccccc4c3C)CC2)cc1` gave an activity change of -12.6%. For `CCN1CCN(C(=O)CN(C)S(=O)(=O)c2ccc(OC)cc2)CC1`, the activity change was -5.95%. In the case of `O=C(/C=C/c1cccc(C(F)(F)F)c1)N1CCN(c2ccccn2)CC1`, the activity change is reported as -95.2% (active). `CCC1(CC)Cc2ccccc2-c2nc(CCl)[nH]c(=O)c21` gave an activity change of 38.6%. `O=S(=O)(Nc1cc(Cl)ccc1N1CCOCC1)c1ccccc1Cl` gave an activity change of -27.8%. With `NS(=O)(=O)c1ccc(CNC(=O)c2cccc(S(=O)(=O)N3CCc4ccccc43)c2)cc1` the activity change was -11.1%. In the case of `CC(C)C[C@H](NC(=O)N1CC(=O)Nc2ccccc21)C(=O)N[C@H](Cc1ccccc1)C(=O)O`, the activity change is reported as 4.57%. Work on `CCN(CC(=O)Nc1c(F)cccc1F)C(=O)c1ccc(-c2ccc(C(C)=O)cc2)o1` yielded an activity change of -9.45%. In the case of `COc1cc(/C=C2\Oc3ccc(C#Cc4ccc(O)cc4)cc3C2=O)cc(OC)c1`, the activity change is reported as -79.1% (active). With `Cc1ccc(SC(=O)COc2ccc(C)c(C)c2)cc1` the activity change was -70% (active). With `Oc1ccccc1-c1cc(-c2ccc(Cl)cc2)n[nH]1` the activity change was -71.3% (active). Molecule `COc1ccc2ccccc2c1/C=N/NC(=O)c1cc(C)[nH]n1` has an activity change of 0%. Molecule `CC(=O)OCC(C)n1c(=O)c2ccccc2n1C(C)=O` (stereo unspecified) has an activity change of 21.8%. For `O=C(Nc1cccnc1)c1cc(Cl)ccc1Cl`, the activity change was -60.5% (active). Work on `O=P(c1ccc2c(c1)OCCO2)(N1CCOCC1)N1CCOCC1` yielded an activity change of 8.69%. For `CC(C)(C)N1C(=O)c2c(C(=O)OCc3ccccc3)[nH]c(-c3ccccc3)c2C1=O`, the activity change was 11.9%. For `CCOC(=O)[C@]12CCCC=C1N(Cc1ccc3c(c1)OCO3)C(=O)[C@H](CC(=O)N1CCN(C(=O)c3ccco3)CC1)C2`, the activity change was -17.6%. For `O=C1CCC(C(=O)OCC(=O)Nc2ccc(OC(F)F)cc2)=NN1`, the activity change was -2.22%. Work on `CC1CCN(CC(O)COc2ccc(C(=O)c3ccccc3)cc2)CC1` (stereo unspecified) yielded an activity change of -22.3%. `CCN1CCCC1Cn1cnc2c([nH]c3cc(OC)ccc32)c1=O` (stereo unspecified) showed an activity change of -21.8%. For `FC(F)(F)Oc1ccccc1C(c1nnnn1C1CCCCC1)N1CCN(C/C=C/c2ccccc2)CC1` (stereo unspecified), the activity change was -26.5%. `Cc1ccc(OCC(=O)Nc2ccccc2C(=O)NC2CC2)cc1C` showed an activity change of 0%. `C/C(=N\Nc1nncc2ccccc12)c1ccc(Cl)c([N+](=O)[O-])c1` gave an activity change of -6.54%. For `O=[N+]([O-])c1ncc(Br)cc1Nc1ccccc1`, the activity change was -71.2% (active). With `CCOC(=O)C1=CC[C@@H](c2ccccc2)N(S(=O)(=O)c2ccc(C)cc2)[C@H]1c1ccc(CC)cc1` the activity change was 52.6%. `COc1ccc(CC(=O)Nc2ccccc2NC(=O)c2ccco2)cc1OC` showed an activity change of 12.9%. In the case of `FC(F)(F)c1ccccc1Cc1c(-c2ccccc2)nc2c3ccccc3ccn12`, the activity change is reported as 14.3%. For `CCc1noc(C)c1C(=O)NNC(=O)c1ccc(F)cc1`, the activity change was 10.8%. With `Cc1cc(C)n(-c2nc(C(F)(F)F)nc3ccccc23)n1` the activity change was 21.5%. With `CCc1cc(C(=O)c2ccc(OC)cc2)c(NC(=O)CN2CCN(C)CC2)s1` the activity change was -54.3% (active). For `COc1ccc(Cn2c(-c3ccc(Cl)cc3)c[n+]3ccccc23)cc1`, the activity change was -79.9% (active). `COc1cccc(NC(=O)C2(C)CCN2C(=O)CCC2CCCC2)c1` (stereo unspecified) gave an activity change of 12.2%. `Cc1cc2cc3c(cc2nc1SCC(=O)Nc1c(C)cccc1C)CCC3` showed an activity change of 13%. Work on `CSc1ncnc2c1ncn2CCCNCC1CCCCC1` yielded an activity change of 16.5%. With `O=C(/C=C/c1ccc(Cl)c([N+](=O)[O-])c1)c1ccc(O)cc1` the activity change was -99.9% (active). In the case of `CC[C@]12c3[nH]c4cc(CCC(=O)N(C)C)ccc4c3CCN1C(=O)[C@@H](CC(=O)NCCCN(C)C)C[C@@H]2C(=O)N1CCN(C(=O)c2ccco2)CC1`, the activity change is reported as 0%. Molecule `Cc1c(C(=O)NCC2CC2)sc(=O)n1Cc1cccc(F)c1` has an activity change of -16.4%. Work on `CCCCNC(=O)c1nc(C2CCN(S(=O)(=O)c3ccc(F)c(F)c3)CC2)oc1-c1cccc(C(F)(F)F)c1` yielded an activity change of 11.8%. `CC1(C(=O)NS(=O)(=O)c2cccc(F)c2)CCN1C(=O)Cc1cc(F)ccc1F` (stereo unspecified) showed an activity change of 17.9%. `Cc1cccc(NC(=S)Nc2ccc3cn[nH]c3c2)c1` gave an activity change of -16.5%. `CCOc1ccc(S(=O)(=O)NCCC(=O)NCC(C)(C)N2CCOCC2)cc1` showed an activity change of 12.3%. Molecule `Nc1c(Cl)cc(-c2csc(N3CCCC3c3nc4cc(Cl)c(Cl)cc4n3CCOCCO)n2)cc1Cl` (stereo unspecified) has an activity change of -4.36%. `CC(=O)Nc1ccc(CN2CCC(Oc3ccc(C(=O)N4CCCC4)cc3)CC2)cc1` showed an activity change of 20.8%. In the case of `CCCCC(C(=O)OCC(=O)c1ccc(OC)cc1)N1C(=O)c2ccccc2C1=O` (stereo unspecified), the activity change is reported as -57.4% (active). `CCN1CCCC1CNC(=O)c1cc2cc(OC)c(OC)cc2[nH]1` (stereo unspecified) showed an activity change of -7.87%. For `O=C1OC(Oc2ccc(Br)cc2)(c2ccccc2)c2ccccc21` (stereo unspecified), the activity change was -13.8%. `Cn1c(=O)n(C)c2cc(/C=N/NC(=O)c3cccc(Br)c3)ccc21` showed an activity change of -10.6%. `Cc1nn(-c2ccc(F)cc2)c(Cl)c1/C=C(/CCC(=O)O)c1nc2ccccc2s1` showed an activity change of 19.2%. For `O=C(Cc1ccc(Br)cc1)N1CCN(c2ccccn2)CC1`, the activity change was 8.64%. In the case of `O=C(NCCN1CCN(C(=O)c2cccc([N+](=O)[O-])c2)CC1)C(=O)NCc1ccc(Cl)cc1`, the activity change is reported as -11.8%. Work on `COc1cc(C2c3cc4c(cc3C(O)C3COC(=O)C23)OCO4)cc(OC)c1OC` (stereo unspecified) yielded an activity change of -3.2%. With `CN1CCN(C(=O)c2ccccc2NC(=O)COc2ccccc2Cl)CC1` the activity change was 7.63%. `COc1ccc(/C(C)=N\NC(=O)c2ccc(-c3ccccc3)cc2)c(F)c1` gave an activity change of 7.94%. With `C=CCn1c(CCNC(=O)c2ccccc2F)nnc1SCC(=O)Nc1ccc(OC)cc1` the activity change was 0.328%. In the case of `CCOC(=O)/C(=C\c1ccc([N+](=O)[O-])cc1)C(=O)c1cc(C(C)=O)c(Nc2ccccc2)s1`, the activity change is reported as -116% (active). Molecule `Cc1nc2ccccc2nc1CC(O)(c1ccccc1)c1ccccc1` has an activity change of 3.22%.
On the % scale 0 is the no-effect control and ±100 the full control effect.
